Here are results for eight compounds from PubChem BioAssay AID434969 (The Scripps Research Institute Molecular Screening Center, 2010).

Some of the results follow. The source made the active and inactive calls.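 The calls were made as follows: active = mean activation over three repeats above the cutoff from the earlier oxytocin receptor agonist screen (cut at about 20% in these data); inactive = the rest.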

Sequence of Oxytocin receptor (Homo sapiens) (P30559 whole entry, looked up): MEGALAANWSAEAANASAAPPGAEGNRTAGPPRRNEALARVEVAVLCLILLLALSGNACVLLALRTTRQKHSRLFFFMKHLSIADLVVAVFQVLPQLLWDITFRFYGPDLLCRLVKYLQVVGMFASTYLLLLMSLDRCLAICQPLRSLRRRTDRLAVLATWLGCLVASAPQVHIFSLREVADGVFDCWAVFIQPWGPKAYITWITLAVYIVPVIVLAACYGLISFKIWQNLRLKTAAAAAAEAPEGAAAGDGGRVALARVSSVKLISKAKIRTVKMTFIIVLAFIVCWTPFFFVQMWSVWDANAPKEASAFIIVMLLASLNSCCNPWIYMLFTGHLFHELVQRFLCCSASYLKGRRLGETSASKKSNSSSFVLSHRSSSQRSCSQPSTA

This test has as its target Oxytocin receptor (Homo sapiens) (UniProt P30559). The test can be described thus: oxytocin receptor activation, calcium signal – fluorescence, CHO-OTR cells, triplicate, counter-screen for V1R agonist project (AID 434969).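 Also: peak over minimum fluorescence ratio within a 100 second FLIPR read; 0% = DMSO only wells and 100% = oxytocin high control wells.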 The settings on record: Fluo-8 calcium fluorescence, at 3 µM, active compounds read high.
Consider `Cc1cc(C)c(/C=C2\C(=O)Nc3ccccc32)[nH]1`, for which the activation is 16.6% (inactive).

`O=C(c1ccccc1)c1ccc(OCC(O)CN2CCCC2)cc1` (stereo not drawn): the activation is 2.06% (inactive).

For the compound `CCN(CC)c1ccc(/C=N/NC(=O)c2cnccn2)c(O)c1`, the activation is 9.1% (inactive).

Take `Fc1cccc(Cl)c1COc1ccc(-c2nnco2)cc1`: the activation is -0.58% (inactive).

Consider `CC1(C)S[C@@H]2[C@H](N=CN3CCCCCC3)C(=O)N2[C@H]1C(=O)O`, for which the activation is 0.49% (inactive).

For `O=c1c2cc(Br)ccc2nc(-c2cccc(Cl)c2)n1O`, the activation is 15.4% (inactive).

With `CCN(CC)c1ccc2cc(C(N)=O)/c(=N\NC(=O)c3ccncc3)oc2c1`, the activation was 15.6% (inactive).

Turning to `O=C(CN1CCN(c2cccc(Cl)c2)CC1)Nc1ccc(S(=O)(=O)N2CCOCC2)cc1`, the activation was 5.65% (inactive).
